Inhibition data for 31 compounds are collected here from ChEMBL document CHEMBL1157539, “Thousands of chemical starting points for antimalarial lead identification” (Nature, 2010).

Each structure is given as a SMILES string.

Format in all cases: functional
The test system of assay [1] is Plasmodium falciparum. As to the kind of experiment: GSK_TCMDC: Inhibition of Plasmodium falciparum 3D7 in whole red blood cells, using parasite LDH activity as an index of growth. Test compounds present at 2uM.
The test system of assay [2] is Plasmodium falciparum. As to the kind of experiment: GSK_TCMDC: Inhibition of Plasmodium falciparum Dd2 in whole red blood cells, using parasite LDH activity as an index of growth. Test compounds present at 2uM.
Another assay deals with HepG2. As to the kind of experiment: GSK_TCMDC: Percent inhibition of human HepG2 cell line. Test compounds present at 10uM.

`CCn1ccc2c(N3CCCC3=O)cc(C(=O)N[C@@H](Cc3ccccc3)[C@H](O)CNCc3cccc(OC)c3)cc21`: the Inhibition (usually the percentage by which the read-out fell short of the control) with Plasmodium falciparum [1] was found to be 94%; in the assay on Plasmodium falciparum [2], 92%; with HepG2, 4%.

As to `Cc1nc(-c2cccc(C(=O)NC3CCC(CCN4CCc5ccc(-c6cccnc6)cc5CC4)CC3)c2)no1.Cl` (stereo not drawn), the results for the Inhibition in the assay on Plasmodium falciparum [1], with Plasmodium falciparum [2] and in the assay on HepG2 were 98%, 4% and 17%, respectively.

For `CCCCCCNC(=O)C1Cc2c([nH]c3ccc(C)cc23)C2(CCN(CCc3ccccc3)CC2)N1` (stereo not drawn), the Inhibition is listed as 85% in the assay with Plasmodium falciparum [1], 24% with Plasmodium falciparum [2] and 31% with HepG2.

Take `N#Cc1cc(C(=O)c2cc(Br)ccc2O)cn(C2CCCCC2)c1=O`: the Inhibition was 89% in the assay with Plasmodium falciparum [1], 9% in the assay on Plasmodium falciparum [2] and 3% with HepG2.

Regarding `CN(Cc1cccc(F)c1)C1CCN(c2cc(NC(=O)c3cccc(F)c3)ccn2)CC1.O=C(O)C(F)(F)F`, the Inhibition in the assay on Plasmodium falciparum [1] is 94%; in the assay on Plasmodium falciparum [2], 13%; in the assay on HepG2 it was 12%.

For `O=C(O)C(F)(F)F.c1ccc(CN2CCC(NCc3ccccc3-c3cccc(CNCc4ccc5c(c4)OCO5)c3)CC2)cc1`, the Inhibition in the assay with Plasmodium falciparum [1] came to 100%; in the assay with Plasmodium falciparum [2] it was 69%; with HepG2, 37%.

As for `CCNc1cc(C(=O)N[C@@H](Cc2cccc(Cl)c2)[C@H](O)CNC(C)CCCC(C)C)cc(N2CCCCS2(=O)=O)c1.Cl` (stereo partly drawn), the Inhibition with Plasmodium falciparum [1] was 98%; in the assay on Plasmodium falciparum [2], 78%; with HepG2, 7%.

Regarding `O=C(Nc1cccc(-c2ccc(NCCCN3CCCC3)nc2)c1)c1ccccc1`, the Inhibition is given as 100% with Plasmodium falciparum [1], 21% in the assay with Plasmodium falciparum [2] and 22% in the assay on HepG2.

Consider `Cc1cc(N(C)C)nc(Nc2ccc(NC(=O)c3ccc(F)cc3)cc2)n1`, for which the Inhibition in the assay on Plasmodium falciparum [1] worked out at 100%; in the assay on Plasmodium falciparum [2] it was 21%; in the assay with HepG2 it was 8%.

For `Cc1nnsc1C(=O)Nc1cccc(-c2ccc(-c3nc4ccccc4[nH]3)s2)c1`, the Inhibition in the assay with Plasmodium falciparum [1] is 89%; in the assay on Plasmodium falciparum [2] it was 13%; in the assay with HepG2, 55%.

`CCCNC(=O)Nc1cc2cc(-c3cccc(CN4CCCCC4)c3)ccc2n2c(C)nnc12`: the results for the Inhibition in the assay with Plasmodium falciparum [1], with Plasmodium falciparum [2] and in the assay with HepG2 were 100%, 50% and 60%, respectively.

For the compound `COc1ccc(OC)c(Cc2cnc3nc(N)nc(N)c3c2C)c1` [PIRITREXIM], the results for the Inhibition in the assay on Plasmodium falciparum [1], in the assay with Plasmodium falciparum [2] and with HepG2 were 92%, 97% and 68%, respectively.

As to `COCCNCc1ccc(-c2ccccc2CNC2CCN(Cc3ccccc3)CC2)cc1.O=C(O)C(F)(F)F`, the Inhibition in the assay on Plasmodium falciparum [1] is listed as 97%; with Plasmodium falciparum [2] it was 28%; in the assay with HepG2 it was 17%.

`CCN1CCC(N(Cc2ccc(-c3ccc(C(F)(F)F)cc3)cc2)C(=O)Cn2c(CCc3cccc(F)c3F)nc(=O)c3ccccc32)CC1.O=C(O)C(O)C(O)C(=O)O`: the figures for the Inhibition in the assay on Plasmodium falciparum [1], in the assay with Plasmodium falciparum [2] and in the assay on HepG2 were 95%, 95% and 99%, respectively.

For `c1ccc(OCCCCN2CCCCC2)cc1`, the Inhibition with Plasmodium falciparum [1] was found to be 95%; in the assay with Plasmodium falciparum [2], 1%; in the assay on HepG2, 2%.

Consider `CCOc1cc(NC(=O)Nc2ccnc3ccccc23)cc(OC)c1.Cl`, for which the Inhibition in the assay on Plasmodium falciparum [1] was 98%; with Plasmodium falciparum [2], 73%; with HepG2, 0%.

Consider `COc1ccc(NC(=O)C2CCN(CCCCCNC(=O)/C=C/c3ccc(Cl)c(Cl)c3)CC2)cc1`, for which the Inhibition in the assay on Plasmodium falciparum [1] amounted to 98%; in the assay with Plasmodium falciparum [2], 0%; in the assay on HepG2 it was 26%.

Regarding `COC(=O)c1c(C#N)c(OC)cc(O)c1CSC[C@@H](CN1CCCCC1)Nc1nc(-c2ccc([N+](=O)[O-])cc2)cs1`, the Inhibition in the assay with Plasmodium falciparum [1] was 100%; in the assay with Plasmodium falciparum [2], 77%; with HepG2 it was 8%.

On to `Cl.O=c1cc(NCCCNCc2cc3ccccc3s2)[nH]c2ccccc12`, for which the Inhibition with Plasmodium falciparum [1] stood at 89%; with Plasmodium falciparum [2], 0%; with HepG2, 3%.

With `CCCC(=O)Nc1ccc(Cl)c(NC(=O)COc2cc(C)ccc2C(C)C)c1`, the Inhibition in the assay with Plasmodium falciparum [1] worked out at 87%; in the assay with Plasmodium falciparum [2], 67%; with HepG2 it was 2%.

Take `CC(=O)Nc1ccc(C(=O)N2CCN(c3ccnc4cc(Cl)ccc34)CC2)cc1.O=C(O)C(F)(F)F`: the Inhibition was found to be 93% with Plasmodium falciparum [1], 43% in the assay with Plasmodium falciparum [2] and 2% with HepG2.

For `Cc1onc(-c2c(Cl)cccc2Cl)c1C(=O)N1CCc2cc3nccc(N4CCN5CCC[C@H]5C4)c3cc21`, the Inhibition in the assay with Plasmodium falciparum [1] amounted to 100%; in the assay with Plasmodium falciparum [2] it was 58%; with HepG2 it was 3%.

On to `CN(Cc1cccc(F)c1)C1CCCN(c2cc(NC(=O)c3ccccc3)ccn2)C1.O=C(O)C(F)(F)F` (stereo not drawn), for which the Inhibition with Plasmodium falciparum [1] was 93%; in the assay with Plasmodium falciparum [2], 50%; with HepG2 it was 3%.

For the compound `CCCc1c(C(=O)OCC)c2cc(O)ccc2n1-c1ccc(OC)cc1`, the Inhibition in the assay with Plasmodium falciparum [1] amounted to 100%; with Plasmodium falciparum [2], 99%; in the assay with HepG2, 0%.

For the compound `Cn1c(=O)c(-c2c(Cl)cccc2Cl)cc2cnc(Nc3ccc(N4CCOCC4)cc3)nc21`, the Inhibition with Plasmodium falciparum [1] came out at 98%; in the assay with Plasmodium falciparum [2] it was 97%; with HepG2 it was 64%.

As to `Cc1cc(N2CCCN(C)CC2)nc(Nc2ccc(Cl)cc2)n1`, the results for the Inhibition with Plasmodium falciparum [1], in the assay with Plasmodium falciparum [2] and in the assay on HepG2 were 96%, 11% and 8%, respectively.

`CCNc1cc(C(=O)N[C@@H](Cc2ccccc2)[C@H](O)CNCCc2cccc3ccccc23)cc(N2CCCC2=O)c1.O=CO`: the Inhibition in the assay on Plasmodium falciparum [1] is listed as 86%; in the assay with Plasmodium falciparum [2] it was 39%; with HepG2 it was 12%.

In the case of `CCc1cc(NC2CCN(C)CC2)nc(Nc2ccc(C)cc2)n1`, the values for the Inhibition with Plasmodium falciparum [1], in the assay on Plasmodium falciparum [2] and in the assay with HepG2 were 95%, 11% and 3%, respectively.

Turning to `COc1cc2nc(Cl)nc(Nc3ccncc3)c2cc1OC.Cl`, the Inhibition in the assay with Plasmodium falciparum [1] turned out to be 86%; in the assay on Plasmodium falciparum [2], 33%; in the assay with HepG2, 11%.

As for `O=C(C=Cc1ccc(Cl)c(Cl)c1)NCCCCCN1CCC(CCNS(=O)(=O)c2ccc(F)cc2)CC1`, the results for the Inhibition with Plasmodium falciparum [1], in the assay on Plasmodium falciparum [2] and in the assay with HepG2 were 88%, 0% and 36%, respectively.

Regarding `CC(Cc1ccc(NC(=O)c2ccc(NCCc3ccccc3)cc2)cc1)NCCc1cccc(Cl)c1.Cl` (stereo not drawn), the figures for the Inhibition in the assay with Plasmodium falciparum [1], with Plasmodium falciparum [2] and in the assay with HepG2 were 92%, 1% and 25%, respectively.
